PubChem BioAssay (NCI)
About 83,000 compounds went through this panel and 20% of them were active in at least one assay; those are over-represented in the sample as a whole.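 Note: values are percent growth. 100 is the growth of untreated cells, values between 100 and 0 indicate rising inhibition; between -100 and 0 indicates cell death.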 The source made the active and inactive calls. How the source made its calls: active means growth percent below 10; inactive means the rest.

Tested on: A498 renal
Assay: NCI-60 one-dose screen, 48 h (100 = growth as untreated, 0 = no growth, -100 = all killed)
Details: 10 µM unless noted

Compound	growth
O=C(Nn1c(NCC(=O)N2c3ccccc3Sc3ccccc32)nnc1-c1ccc(O)cc1)c1ccccc1	100% (inactive)
N#C/C(=C\c1cccc2cnccc12)n1nnc2cccc(F)c21	67.7% (inactive)
O=C(S)CNC(=O)c1ccccc1	83.5% (inactive)
CN(C)c1ccc2nc3ccc(=[N+](C)C)c([N+](=O)[O-])c-3sc2c1	68.5% (inactive)
O=C1c2ccccc2NC(n2sc3ccccc3c2=O)N1c1ccccc1 (stereo unspecified)	89.2% (inactive)
Cc1nc2ccccc2c(/C=C/c2ccccc2)c1C(=O)/C=C/c1ccc(C(F)(F)F)cc1	-59.4% (active)
CCOC(=O)c1nc(Nc2ccc(C(C)=O)cc2)sc1C	75.1% (inactive)
Oc1ccc(Cl)cc1Cc1cc(Cl)cc(Cl)c1O	85.9% (inactive)
COc1nc2ccc(C)cc2cc1-c1nc2c(cnn2-c2ccc(Br)cc2)c(=O)[nH]1	7.08% (active)
CC(=O)OC[C@H]1OC(Sc2sc(C(=O)c3ccc(Cl)cc3)c(N)c2-c2nc3ccccc3s2)[C@H](OC(C)=O)[C@@H](OC(C)=O)[C@@H]1OC(C)=O (stereo partly specified)	87.8% (inactive)
O=C1NC(=O)C(Cn2cnc3ccccc32)N1 (stereo unspecified)	76.6% (inactive)
COc1cc(/C=C/C(=O)/C=C/c2cc(OC)c3c(c2OC)OCO3)c(OC)c2c1OCO2	43% (inactive)
COc1c(B(O)O)cc(C)cc1-c1nc2ccc3[nH]ncc3c2c2c1CCCC2	49.2% (inactive)
CCCCCCN(CCCCCC)c1ccc(/C=C2/SC(=O)NC2=O)c(C)c1	82.9% (inactive)
COC(=O)c1ccc2[nH]c(O)c(C(=Nc3ccc(N(C)C(=O)CN4CCN(C)CC4)cc3)c3ccccc3)c2c1	-35.9% (active)
CCOC(=O)CC1C(COC(=O)NC)OC(n2cnc3c(NC(=O)Nc4ccccc4)ncnc32)C1O[Si](C)(C)C(C)(C)C (stereo unspecified)	77.4% (inactive)
CN1C(=O)N(C)C2Nn3c(s/c(=C\c4ccccc4)c3=O)=NC21 (stereo unspecified)	68% (inactive)
COc1cc(C(=O)c2cc(C)c3[nH]c4ccc(C)cc4c3c2C)cc(OC)c1OC	-8.86% (active)
CC(=O)N1CCN(c2ccc(OCC3CO[C@](Cn4ccnc4)(c4ccc(Cl)cc4Cl)O3)cc2)CC1 (stereo partly specified)	86.4% (inactive)

Compound	growth
CN1CCN(Cc2ccc(NC(=O)c3cncc(C#Cc4cnccc4C#N)c3)cc2C(F)(F)F)CC1	84.9% (inactive)
CCOC(=O)/C(C#N)=C\Nc1ccc2ncnc(Nc3ccc(Cl)cc3Cl)c2c1	48.7% (inactive)
Cn1cc(C(=O)c2nc(-c3cn(C)c4ccc(F)cc34)no2)c2cc(F)ccc21	113% (inactive)
c1cc(-c2nnc(SSc3ncnc4nc[nH]c34)o2)ccn1	63% (inactive)
CN(C)CC#Cc1ccc2ncc(C#N)c(Nc3ccc(F)c(Cl)c3)c2c1	-11.8% (active)
C#Cc1cccc(NC(=O)Nc2ccccc2NC(=O)CCl)c1	-93.4% [8.25 µM] (active)
COc1ccc2c(c1OC)C(=O)O[C@H]2[C@H]1c2c(cc3c(c2OC)OCO3)CCN1C	93.1% (inactive)
Cc1ccc2c(-c3cc(-c4ccccc4)nc(N)c3C#N)cc(=O)oc2c1	63.6% (inactive)
C[C@]12CC[C@@H]3c4cc(OC(F)F)c(OS(N)(=O)=O)cc4CC[C@H]3[C@@H]1CC[C@@H]2O	-8.42% (active)
CC(=O)Oc1ccccc1C(=O)N=C1[Se]CCCN1C(=O)c1ccccc1OC(C)=O	68.6% (inactive)
N#Cc1c(-c2ccc(Cl)cc2)nc2c(c(-c3ccccc3)nn2-c2ccccc2)c1-c1ccc(O)cc1	79.3% (inactive)
CC(=O)c1ccc(Nc2nc(C(C)=O)c(C)s2)cc1	-17.9% (active)
O=C(CCCCCCSc1nc(-c2ccccc2)cc(-c2ccccc2)n1)NO	50% (inactive)
Cc1cc(Cl)ccc1NS(=O)(=O)c1ccc(-c2cnc(C3CC3)o2)cc1	-5.2% (active)
Brc1ccc2[nH]cc(-c3nc(-c4c[nH]c5ccncc45)cs3)c2c1	55.9% (inactive)
COc1cc(C(=O)/C=C/c2c(Cl)nc3sccn23)cc(OC)c1OC	88% (inactive)
N/C(=N\c1nc2ccccc2s1)NC(=O)Nc1cccc2ccccc12	-10.8% (active)
NC1CCN(c2nc(Nc3cccc(C(F)(F)F)c3)c3c(=O)[nH]ccc3n2)CC1	93.9% (inactive)
COc1ccc(/C=N/Nc2cc(=O)[nH]c3ccc(Cl)cc23)cc1	80.7% (inactive)

Tested on: CCRF-CEM leukemia
Assay: as above
Details: 10 µM unless noted

Compound	growth
O=C(Nn1c(NCC(=O)N2c3ccccc3Sc3ccccc32)nnc1-c1ccc(O)cc1)c1ccccc1	-2.21% (active)
N#C/C(=C\c1cccc2cnccc12)n1nnc2cccc(F)c21	17.6% (inactive)
O=C(S)CNC(=O)c1ccccc1	89.9% (inactive)
CN(C)c1ccc2nc3ccc(=[N+](C)C)c([N+](=O)[O-])c-3sc2c1	12.7% (inactive)
O=C1c2ccccc2NC(n2sc3ccccc3c2=O)N1c1ccccc1 (stereo unspecified)	104% (inactive)
Cc1nc2ccccc2c(/C=C/c2ccccc2)c1C(=O)/C=C/c1ccc(C(F)(F)F)cc1	9.14% (active)
CCOC(=O)c1nc(Nc2ccc(C(C)=O)cc2)sc1C	99.9% (inactive)
Oc1ccc(Cl)cc1Cc1cc(Cl)cc(Cl)c1O	19.5% (inactive)
COc1nc2ccc(C)cc2cc1-c1nc2c(cnn2-c2ccc(Br)cc2)c(=O)[nH]1	17.9% (inactive)
CC(=O)OC[C@H]1OC(Sc2sc(C(=O)c3ccc(Cl)cc3)c(N)c2-c2nc3ccccc3s2)[C@H](OC(C)=O)[C@@H](OC(C)=O)[C@@H]1OC(C)=O (stereo partly specified)	70.9% (inactive)
O=C1NC(=O)C(Cn2cnc3ccccc32)N1 (stereo unspecified)	102% (inactive)
COc1cc(/C=C/C(=O)/C=C/c2cc(OC)c3c(c2OC)OCO3)c(OC)c2c1OCO2	26.5% (inactive)
COc1c(B(O)O)cc(C)cc1-c1nc2ccc3[nH]ncc3c2c2c1CCCC2	35.1% (inactive)
CCCCCCN(CCCCCC)c1ccc(/C=C2/SC(=O)NC2=O)c(C)c1	73% (inactive)
COC(=O)c1ccc2[nH]c(O)c(C(=Nc3ccc(N(C)C(=O)CN4CCN(C)CC4)cc3)c3ccccc3)c2c1	10.7% (inactive)
CCOC(=O)CC1C(COC(=O)NC)OC(n2cnc3c(NC(=O)Nc4ccccc4)ncnc32)C1O[Si](C)(C)C(C)(C)C (stereo unspecified)	57.4% (inactive)
CN1C(=O)N(C)C2Nn3c(s/c(=C\c4ccccc4)c3=O)=NC21 (stereo unspecified)	99.5% (inactive)
COc1cc(C(=O)c2cc(C)c3[nH]c4ccc(C)cc4c3c2C)cc(OC)c1OC	14.2% (inactive)
CC(=O)N1CCN(c2ccc(OCC3CO[C@](Cn4ccnc4)(c4ccc(Cl)cc4Cl)O3)cc2)CC1 (stereo partly specified)	75.2% (inactive)

Compound	growth
CN1CCN(Cc2ccc(NC(=O)c3cncc(C#Cc4cnccc4C#N)c3)cc2C(F)(F)F)CC1	59% (inactive)
CCOC(=O)/C(C#N)=C\Nc1ccc2ncnc(Nc3ccc(Cl)cc3Cl)c2c1	70.9% (inactive)
Cn1cc(C(=O)c2nc(-c3cn(C)c4ccc(F)cc34)no2)c2cc(F)ccc21	92% (inactive)
c1cc(-c2nnc(SSc3ncnc4nc[nH]c34)o2)ccn1	21.8% (inactive)
CN(C)CC#Cc1ccc2ncc(C#N)c(Nc3ccc(F)c(Cl)c3)c2c1	81.7% (inactive)
C#Cc1cccc(NC(=O)Nc2ccccc2NC(=O)CCl)c1	22.2% [8.25 µM] (inactive)
COc1ccc2c(c1OC)C(=O)O[C@H]2[C@H]1c2c(cc3c(c2OC)OCO3)CCN1C	101% (inactive)
Cc1ccc2c(-c3cc(-c4ccccc4)nc(N)c3C#N)cc(=O)oc2c1	105% (inactive)
C[C@]12CC[C@@H]3c4cc(OC(F)F)c(OS(N)(=O)=O)cc4CC[C@H]3[C@@H]1CC[C@@H]2O	16.5% (inactive)
CC(=O)Oc1ccccc1C(=O)N=C1[Se]CCCN1C(=O)c1ccccc1OC(C)=O	22.1% (inactive)
N#Cc1c(-c2ccc(Cl)cc2)nc2c(c(-c3ccccc3)nn2-c2ccccc2)c1-c1ccc(O)cc1	27% (inactive)
CC(=O)c1ccc(Nc2nc(C(C)=O)c(C)s2)cc1	90.9% (inactive)
O=C(CCCCCCSc1nc(-c2ccccc2)cc(-c2ccccc2)n1)NO	2.47% (active)
Cc1cc(Cl)ccc1NS(=O)(=O)c1ccc(-c2cnc(C3CC3)o2)cc1	22% (inactive)
Brc1ccc2[nH]cc(-c3nc(-c4c[nH]c5ccncc45)cs3)c2c1	-23.3% (active)
COc1cc(C(=O)/C=C/c2c(Cl)nc3sccn23)cc(OC)c1OC	48.7% (inactive)
N/C(=N\c1nc2ccccc2s1)NC(=O)Nc1cccc2ccccc12	12.2% (inactive)
NC1CCN(c2nc(Nc3cccc(C(F)(F)F)c3)c3c(=O)[nH]ccc3n2)CC1	-18.4% (active)
COc1ccc(/C=N/Nc2cc(=O)[nH]c3ccc(Cl)cc23)cc1	38.2% (inactive)
